In PubChem BioAssay AID893 (National Center for Advancing Translational Sciences (NCATS), 2007):
About 5,700 (7.6%) of roughly 75,000 compounds were called active. About 7% were inconclusive and are not listed. Calls follow the shape of the dose curve; as a rule, active = well fitted inhibition curve with a large enough effect; inconclusive = small, poorly fitted or top-dose-only effect; inactive = no such curve, though single readings can be large or run the other way. What follows is part of a selection rich in actives, with near analogues and random picks from the rest. Where a call stands in place of a potency, no number is given.

Target: 3-hydroxyacyl-CoA dehydrogenase type-2 (Homo sapiens) (UniProt Q99714)
Assay: qHTS Assay for Inhibitors of HSD17B4, hydroxysteroid (17-beta) dehydrogenase 4;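 also: the protocol describes HADH2 (HSD17B10) and not the HSD17B4 of the title; nearly all actives have a fitted effect of over 70% in size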
Details: recombinant HSD17B10, NADH fluorescence kinetic; series mostly up to 57.1 µM
Outline: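 His-tagged E. coli-expressed HADH2 at 20 nM in 100 mM Tris-HCl pH 9.0 with 0.01 % Tween-20, preincubated 15 min with compound at room temperature. Reaction with 1 mM NAD+ and 90 uM beta-hydroxybutyryl coenzyme A; NADH fluorescence (360/450 nm) read kinetically over 4 min, last minus first point.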
Potency is read from the fitted curve at half-maximal effect.

| SMILES | Potency | activity change, negative = inhibition |
| --- | --- | --- |
| Fc1ccc(-c2nnc3sc(-c4ccc5c(c4)OCO5)nn23)cc1 | inactive | – |
| COc1c(F)c(F)c(-c2csc(N)n2)c(F)c1F | inactive | – |
| Cc1cc(N2CCCCC2)nc2ccc(Cc3ccc4nc(N5CCCCC5)cc(C)c4c3)cc12 | 3.16 µM (active) | – |
| O=C(Cl)c1ccc([N+](=O)[O-])cc1 | inactive | – |
| O=C(NCc1ccc2c(c1)OCO2)c1ccc2c(c1)C(=O)N(CC1CCCO1)C2=O (centres undefined) | inactive | – |
| CCOC(=O)N1CCN(Cc2oc(CO)cc(=O)c2O)CC1 | inactive | – |
| N#Cc1nc(COc2ccc(Cl)cc2)oc1N1CCCC1 | inactive | – |
| CCOC(=O)NCc1ccc2c(c1)OCO2 | inactive | – |
| CCOc1cccc(=O)c2c(C)n(CC3CCCO3)c(C)c12 (centres undefined) | inactive | – |
| O=C(O)CCCCC(=O)O | inactive | – |
| CCOc1ccc2cc(C#N)c(SCC(=O)OC)nc2c1 | inactive | – |
| c1ccc(CSc2nnc(-c3ccco3)n2Cc2ccccc2)cc1 | inactive | – |
| CCCC(C(=O)N1CCOCC1)N1C(=O)C2C3C=CC(C3)C2C1=O (centres undefined) | inactive | – |
| CCN(CCCCOC(=O)c1ccc(OC)c(OC)c1)C(C)Cc1ccc(OC)cc1 (centres undefined) | inactive | – |
| CN1CCN(c2cc(=O)n(-c3ccc(Cl)cc3)c(=O)[nH]2)CC1 | inactive | – |
| Cc1ccc2c(C(=O)CN3CCCC3)c(C)[nH]c2c1 | inactive | – |
| COCCN(CC(=O)Nc1ccccc1C)S(=O)(=O)c1ccc(S(=O)(=O)N2CCCC2)cc1 | inactive | – |
| CC1CCCC(NC(=O)CSc2nccn2C)C1C (centres undefined) | inactive | – |
| C[C@@H]1O[C@@H](O[C@@H]2[C@@H](O)[C@H](OCCc3ccc(O)c(O)c3)O[C@H](CO[C@@H]3O[C@H](CO)[C@@H](O)[C@H](O)[C@H]3O)[C@H]2OC(=O)/C=C/c2ccc(O)c(O)c2)[C@H](O)[C@H](O)[C@H]1O | 2 µM (active) | – |
| CCNC(=O)N1CCNC(=O)C1CC(=O)Nc1ccc(C(=O)OCC)cc1 (centres undefined) | inactive | – |
| COC(=O)c1ccc(C2C3=C(Nc4nnnn42)c2ccccc2OC3)cc1 (centres undefined) | 25.1 µM (active) | – |
| CSc1nnc(-c2ccncc2)n1CCCN1CCCC1=O | inactive | – |
| CC(=O)OCC(=O)[C@@]1(O)CC[C@@H]2[C@H]3CCC4=CC(=O)C=C[C@]4(C)[C@]3(F)[C@@H](O)C[C@@]21C | inactive | – |
| Cc1ccc2cc(C#N)c(SCC(=O)NCC3CCCO3)nc2c1C (centres undefined) | inactive | – |
| O=C(NC1CCCC1)c1ccc(Br)s1 | inactive | – |
| CCOc1ccc(N=C2SC(C(=O)O)CC(=O)N2C)cc1 (centres undefined) | inactive | – |

| SMILES | Potency | activity change, negative = inhibition |
| --- | --- | --- |
| CN(C)CCSc1nc(N)c2c3c(sc2n1)COC(C)(C)C3 | inactive | – |
| CC(=O)Nc1ccc(S(=O)(=O)N2CCCC2C(=O)O)cc1 (centres undefined) | inactive | – |
| CCOC(=O)c1c(C)[nH]c(C(=O)COc2ccc3c(c2)OCO3)c1C | inactive | – |
| CCOc1nc(OCC)nc(-n2cc(-c3ccccc3)nn2)n1 | inactive | – |
| Cc1ccc(Cc2cncc(O)c2)cc1S(=O)(=O)O | inactive | – |
| Cc1cc(C)c2c(n1)nn1c(N3CCOCC3)cc(C)nc21 | 12.6 µM (active) | – |
| CCCN1C(=O)C(NC(C)=O)c2cc(OC)ccc21 (centres undefined) | inactive | – |
| O=S1(=O)CCN2C(=N1)SC1=C2CCN(Cc2ccccc2)C1 | inactive | – |
| Cc1c(C(=O)OCc2cc(=O)n3cc(Br)ccc3n2)oc2ccccc12 | inactive | – |
| COC(=O)N1CCC2(CCCN(Cc3ccccc3OC)C2)CC1 | inactive | – |
| O=C(c1ccc(O)cc1)c1ccc(C(=O)O)c(C(=O)O)c1 | inactive | – |
| O=C1c2ccccc2C(=O)N1CCCSc1ccccc1 | – | -1.64% [at 11.4 µM] (inactive) |
| OC(CCl)CCl | inactive | – |
| CC(C)=CC1C(C(=O)O)C1(C)C (centres undefined) | inactive | – |
| COC(=O)[C@@H]1C[C@@]2(O)[C@H](O)[C@H](O)[C@H](O)C[C@H]2N1Cc1ccc(C(C)(C)C)cc1 | inactive | – |
| Cc1cccc(NC(=O)CSC(N)=O)c1C | 31.6 µM (active) | – |
| COC(=O)Cc1nc2ccccc2[nH]1 | inactive | – |
| CN1CCC(CNC(=O)c2ccc(-n3c(=O)c(=O)[nH]c4ccccc43)cc2)CC1 | inactive | – |
| O=c1c(O)c(-c2ccc(O)cc2)oc2ccccc12 | 25.1 µM (active) | – |
| Cc1ccc(Cn2c(NC(=O)c3ccco3)nc3ccccc32)cc1 | 15.8 µM (active) | – |
| Cc1ccc2c(c1)c1ncnc(N3CCc4ccccc4C3)c1n2C | 31.6 µM (active) | – |
| O=C(CCCOc1ccccc1)Nc1cccc(C(=O)O)c1 | inactive | – |
| O=C(CSc1nc(-c2ccco2)cc(C(F)(F)F)n1)NCc1cccs1 | inactive | – |
| O=C(CN1CCOCC1)N1CCCc2c1c(=O)oc1ccc(OCc3ccccc3)cc21 | 31.6 µM (active) | – |
| O=C(CS(=O)(=O)c1cn(Cc2cccc(F)c2)c2ccccc12)N1CCCCC1 | inactive | – |
| Cn1c(C(=O)NCCCN2CCCCC2)cc2sccc21 | inactive | – |

| SMILES | Potency | activity change, negative = inhibition |
| --- | --- | --- |
| O=C(c1ccc2c(c1)OCCO2)C1CCN(S(=O)(=O)c2cccc(F)c2)CC1 | inactive | – |
| O=C(NCc1ccco1)C1CCCN(S(=O)(=O)c2cccc3nonc23)C1 (centres undefined) | inactive | – |
| Cc1ccc(S(=O)(=O)N(C)CC(=O)N2CCc3ccccc32)cc1 | inactive | – |
| Cc1ccc(C(=O)COc2cccc(NC(=O)c3ccco3)c2)cc1 | inactive | – |
| Cc1noc(C)c1-c1nc(Nc2ccccc2)c2ccccc2n1 | 20 µM (active) | – |
| COc1ccc(OC)c(C(=O)CSc2nnc(-c3cccs3)o2)c1 | 31.6 µM (active) | – |
| c1ccc(-n2nnnc2N2CCOCC2)cc1 | inactive | – |
| O=C(c1cc(-c2cccc(O)c2)on1)N1CCc2ccccc2C1 | inactive | – |
| CCOc1ccc(S(=O)(=O)n2ccnc2)c2ccccc12 | inactive | – |
| C[C@]12C=CC(=O)C=C1CC[C@@H]1[C@@H]2C(=O)C[C@@]2(C)[C@H]1CC[C@]2(O)C(=O)CO | 15.8 µM (active) | – |
| Cc1csc(NC(=O)NC2(C(F)(F)F)Oc3ccccc3O2)n1 | 25.1 µM (active) | – |
| CC1(C)C=CC(=O)[C@]2(C)C1CC(=O)[C@]1(C)C2CC[C@@]2(C)C(c3ccoc3)OC(=O)C3OC321 (some centres undefined) | inactive | – |
| Cc1ccc(S(=O)(=O)c2c(N)n(C)c3nc4ccccc4nc23)cc1 | 25.1 µM (active) | – |
| Cc1cc(C)cc(N(CC(=O)Nc2c(C)n(C)n(-c3ccccc3)c2=O)S(C)(=O)=O)c1 | inactive | – |
| CC1(C)CN=C(N2CCN(c3ncnc4sc5c(c34)CCCC5)CC2)S1 | inactive | – |
| CC1=C2C(=O)OC(c3ccoc3)C2(C)CCC1 (centres undefined) | inactive | – |
| CC(=O)c1c(C)n(-c2ccc(N(C)C)cc2)c2ccc(OCC(N)=O)cc12 | inactive | – |
| O=C(Nc1cccc2c1CCCC2)C1CCN(C(=O)NC2CCCCC2)CC1 | inactive | – |
| CC1CCCC(C)N1CCCNC(=O)c1cc2c(=O)n(C)c3ccccc3c2n1C (centres undefined) | 31.6 µM (active) | – |
| COc1ccc(CC(=O)Nc2ccc(-c3nnc(-c4ccc(C)cc4)o3)cc2)cc1 | 2.51 µM (active) | – |
| COc1cc(OC)c(NC(=O)c2ccc(Br)o2)cc1Cl | inactive | – |
| O=C(NCCCN1CCN(C2CCCCC2)CC1)Nc1ccccc1C(F)(F)F | inactive | – |
| CCOC(=O)c1cccc(NC(=O)CN(c2ccc(C)cc2)S(=O)(=O)c2c(C)noc2C)c1 | inactive | – |
| COc1ccc2[nH]c3cc4c(=O)c5cc(OC)ccc5[nH]c4cc3c(=O)c2c1 | – | 3.71% [at 11.4 µM] (inactive) |
| COc1ccccc1OCCOc1ccc(/C=N/n2cnnc2)cc1 | inactive | – |
| O=C(CN1CCN(S(=O)(=O)c2ccc(F)cc2)CC1)Nc1ccccc1F | inactive | – |

| SMILES | Potency | activity change, negative = inhibition |
| --- | --- | --- |
| Cc1c(C(=O)OCC(=O)N(CCC#N)c2ccccc2)oc2c1ccc1ccccc12 | 31.6 µM (active) | – |
| COCCCNC(=O)c1ccc(CNS(=O)(=O)c2ccc(NC(C)=O)cc2)cc1 | inactive | – |
| Cn1c(=O)cc(SCC(=O)N2CCCC2)c2cc(Cl)ccc21 | inactive | – |
| Cc1ccc(S(=O)(=O)NC(=O)NN2C[C@H]3CCC[C@@H]3C2)cc1 | – | 0.302% [at 25.6 µM] (inactive) |
| CCCC(C(=O)NCc1ccco1)N(C(=O)CNS(=O)(=O)c1ccccc1)C1CCCC1 (centres undefined) | inactive | – |
| O=C(Cn1nnc(-c2ccc(CN3CCOCC3)cc2)n1)NC1CCCCC1 | inactive | – |
| O=C1c2oc3ccccc3c(=O)c2C(c2cccc(O)c2)N1c1ccccn1 (centres undefined) | inactive | – |
| Cc1c(O)c(Br)c(C)c(O)c1Br (tested in a mixture with another compound) | 0.794 µM (active) | – |
| Fc1cccc(/C=N\N=C/c2cccc(F)c2)c1 | inactive | – |
| COc1ccccc1-n1c(CNC(=O)c2ccccc2)nnc1SCC(=O)Nc1nnc(C)s1 | inactive | – |
| Cc1c(S(=O)(=O)O)oc2c1C(=O)C(=O)c1c-2ccc2c1CCCC2(C)C | 10 µM (active) | – |
| Cc1ccc(OCC(O)CN2CCN(CC(O)COc3ccc(C)cc3Cl)CC2)c(Cl)c1 (centres undefined) | inactive | – |
| COC(=O)c1ccccc1NC(=O)c1cncc(Br)c1 | inactive | – |
| CCCOC(=O)Cc1c(O)c2ccccc2[nH]c1=O | 31.6 µM (active) | – |
| COCCn1c(=O)c(-c2ccccc2)nc2cnc(N3CCOCC3)nc21 | 20 µM (active) | – |
| O=C(NCc1ccco1)c1nc(-c2ccccc2)n(-c2ccccc2)n1 | inactive | – |
| CCOC(=O)CSc1nnc(-c2ccco2)n1C | inactive | – |
| COc1ccc(C2N=C(N)N=C(N)N2c2ccccc2)cc1OC (centres undefined) | inactive | – |
| COC(C)(C)[C@]12CC(O)(C(C)C)ON1[C@H]1CCCCC1N2O (some centres undefined) | inactive | – |
| Nc1nc2c(nc(Cl)n2C2OC(CO)C(O)C2O)c(=O)[nH]1 (centres undefined) | inactive | – |
| CC(C)c1ccc(NS(=O)(=O)c2cn(C)c(=O)n(C)c2=O)cc1 | inactive | – |
| COc1ccc(NC(=O)c2cccc(NC(=O)c3ccco3)c2)c(OC)c1 | inactive | – |
| CCCCC/C=C/C=C/C=O | inactive | – |
| COC(=O)C(C)Sc1ccc2nnc(-c3cccc(F)c3)n2n1 (centres undefined) | 25.1 µM (active) | – |
| O=C(NC1CCCCC1)C1CCCN(S(=O)(=O)c2cccs2)C1 (centres undefined) | inactive | – |
| O=C(NCc1ccco1)c1nc2ncccn2n1 | inactive | – |
